Among all 370,000 compounds or so, about 5,400 (1.5%) were called active.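 The calls were made as follows: active = activation above the mean of all tested compounds plus 3 SD (cut at about 5.5% in these data); inactive = the rest.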 The list comes from a sample in which actives are over-represented; it also holds similar structures and randomly drawn compounds.
System: DAF-12 nuclear receptor (Haemonchus contortus)
Test: H. contortus DAF-12 nuclear receptor activators, primary screen, cell-based, luminescence, HEK293, lit1-tk-luc reporter (AID 652067);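 also: 100% = response to 3 µM Δ7-dafachronic acid high control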
Conditions: HEK293 hcDAF-12 lit1-tk-luc reporter, at 6.8 µM, stronger effect = higher value, 0% DMSO, 100% Δ7-dafachronic acid

activation, active:
O=C(O)c1cccc(NC(=S)N/N=C/c2c[nH]c3ccccc23)c1 5.99%, Cc1ccc(NC(=O)c2cc3ccccc3o2)cc1 10.5%, Cc1ccc(OC(=O)c2c(C)nn(-c3ccccc3)c2C)cc1 5.72%, Cc1ccnc(NC(=O)c2ccoc2C)c1 7.44%, c1ccc(C2=Nc3cccc4cccc(c34)N2)cc1 6.59%, O=C(Nc1ccn(Cc2ccccc2)n1)c1n[nH]c([N+](=O)[O-])c1Cl 5.98%, CC(C)c1ccc(Nc2nnc(SCC(=O)c3nnc(-c4ccccc4)o3)s2)cc1 6.6%, O=C(c1cnn(-c2ccc(Cl)cc2)c1)c1ccccc1O 6.75%, CC(C)CC(=O)N/C(N)=N/c1nc2ccccc2s1 8.5%

activation, inactive:
COc1cccc(N(C)C(=O)[C@@H](C)[C@@H](O)c2ccc3ccccc3c2)c1 -0.46%, O=C(NCc1ccccc1)[C@H]1CCCN1C(=O)[C@H]1CCCN1C(=O)c1cc(F)cc(F)c1 0.44%, O=C(NC1CCCCN(Cc2cccc(C(F)(F)F)c2)C1=O)c1ccccc1I (stereo not given) -2.6%, COc1cccc(NC(=O)CN(C)C(=O)CSC(=S)N2CCCC2)c1 0.17%, CCOC(=O)c1csc(NC(=O)C2CCCN(S(=O)(=O)c3ccc(Cl)s3)C2)n1 (stereo not given) -2.96%, O=C(CSc1nc2sc3c(c2c(=O)n1-c1ccccc1)CCCC3)NN=Cc1ccc(OCc2ccccc2)cc1 -1.69%, O=C(NC1=CC(=O)c2ccccc2C1=O)c1ccccc1 -0.21%, Cn1c(SCC(=O)N/N=C/c2ccc(O)c(O)c2)nc2ccccc21 0.79%, COc1ccc2c(CC(=O)OCC(=O)Nc3ccccc3[N+](=O)[O-])coc2c1 0.19%, Nn1c(SCC(=O)Nc2ccc(S(N)(=O)=O)cc2)nnc1-c1n[nH]c2c1CCC2 -1.75%, Cc1nc2ccc(NC(=O)C(F)(F)F)cc2o1 0.11%, C=CCN1[C@@H](Cc2ccccc2)COc2cccc(N3CCSCC3)c2S1(=O)=O -1.72%, COc1ccc(NC(=O)c2c(C)oc3c2CCCC3)cc1 1.98%, Cc1ccc2nc(-c3ccc(CN4CCC(n5cc(-c6ccccc6)[nH]c5=O)CC4)cc3)c(-c3ccccc3)nc2c1 -2.64%, CCOc1ccc(N(CC(=O)Nc2c(C)n(C)n(-c3ccccc3)c2=O)S(=O)(=O)c2ccc(Cl)s2)cc1 -1%, CCc1ccc(C2=CC(=O)CC(C)(C)C2=O)cc1 1.24%, COc1cccc(NC(=O)N(C)C[C@@H]2OCc3cn(nn3)CCCC(=O)N([C@@H](C)CO)C[C@H]2C)c1 1.21%, Cc1nc(CNc2ncnc3ccc(-c4ccc5c(c4)OCO5)cc23)cs1 -1.68%, C/C(=N\OC(=O)c1ccccc1)c1c(C)nc2cc(C)ccn12 -1.05%, CC1=C(C)CC(C(=O)NC(C)CCc2ccccc2)C(C(=O)O)C1 (stereo not given) -2.02%, Cc1ccc(NC(=O)CC2C(=O)N(Cc3ccccc3)C(=S)N2NC(=O)c2cccc(F)c2)c(C)c1 (stereo not given) 0.38%, CC(=O)Nc1ccc(OC[C@@H](O)CN2CCC(C(O)(c3ccccc3)c3ccccc3)CC2)cc1 -1.17%, Cc1c(Cl)cccc1NC(=O)NCCCN1CCCC1=O -0.07%, CC(=NNC(N)=O)c1ccc(Cl)c(-n2cccc2)c1 0.37%, O=C(CCCCCN1C(=O)C2C3C=CC(C3)C2C1=O)Nc1ccccc1 (stereo not given) -1.48%, O=C(CCOc1ccccc1)NCc1ccccc1 0.79%, COc1ccccc1Cc1c(-c2ccc(Cl)cc2)nc2c3ccccc3ccn12 2.15%, N[C@@H](Cc1ccccc1)C(=O)N1CCOCC1 -1.46%, COc1ccc(C2Nc3ccccc3C(=O)N2Cc2cccs2)cc1COc1c(C)cccc1C (stereo not given) -0.71%, O=C(NCCCc1ccccc1)[C@H](Cc1ccccc1)NC1(C(=O)NCCc2c[nH]c3ccccc23)CCC1 1.93%, Clc1cccc2c1C1CC2CCN1Cc1ccccc1 (stereo not given) -1.68%, CC(C)CNC(=O)OCc1cn(Cc2ccc(F)cc2)nn1 -2.06%, COc1ccccc1Nc1ncc(C(C)=O)c(C)n1 -0.49%, O=C(Nc1cccc(Cl)c1)OC1CC2CC1[C@H]1CCCCN1[C@H]2Cc1ccccc1 (stereo not given in full) -1.09%, Cc1cc(NCCc2c[nH]c3ccccc23)ccc1Oc1cccnc1 -1.55%, O=C(c1c[nH]c2ccccc12)N1CCC(Oc2cccnc2)CC1 1.45%

Source: PubChem BioAssay AID652067 (The Scripps Research Institute Molecular Screening Center, 2013)
